Results filed as inconclusive are left out. Where a call stands in place of a potency, no number is given. A number with no mark means an inactive call. Active and inactive are the calls of the source. Calls come from the whole dose curve.
What follows are compounds tested against Retinoic acid receptor RXR-alpha (Homo sapiens) (UniProt P19793) (assay: qHTS assay to identify small molecule agonists of the RXR signaling pathway (AID 1159527; note: nearly all actives have a fitted effect of over 35% in size)). Details: HEK293T RXRa-UAS-bla, beta-lactamase ratio, 16 h; series mostly up to 76.8 µM; activation: at the top concentration.
Chain of Retinoic acid receptor RXR-alpha (Homo sapiens) (P19793 whole entry, looked up): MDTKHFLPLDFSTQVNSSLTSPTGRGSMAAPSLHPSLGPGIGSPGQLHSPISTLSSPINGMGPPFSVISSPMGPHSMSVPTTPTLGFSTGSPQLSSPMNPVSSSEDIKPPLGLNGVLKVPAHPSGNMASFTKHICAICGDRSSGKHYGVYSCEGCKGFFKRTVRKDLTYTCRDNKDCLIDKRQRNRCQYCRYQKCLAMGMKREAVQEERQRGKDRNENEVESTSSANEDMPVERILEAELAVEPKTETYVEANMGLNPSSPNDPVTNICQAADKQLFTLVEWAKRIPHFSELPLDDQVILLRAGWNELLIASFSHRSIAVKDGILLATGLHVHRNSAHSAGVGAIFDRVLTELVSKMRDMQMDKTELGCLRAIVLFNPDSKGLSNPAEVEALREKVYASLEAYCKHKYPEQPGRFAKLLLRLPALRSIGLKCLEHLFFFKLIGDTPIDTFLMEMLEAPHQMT
Outline: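 Reporter activation is measured as beta-lactamase activity via FRET substrate cleavage (emission 460/530 nm) in HEK 293T cells expressing an RXR-alpha-driven bla construct, following 16 hr compound exposure at 37 C.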
`Cc1cccc(Nc2ccccc2C(=O)O)c1C` was tested, and the “activation” value was -0.317% [at 35.3 µM]. With `[Na+]` the Potency was “inactive”. For `Nc1cc(Cl)c(N)c(Cl)c1`, the “activation” value was -2.05%. In the case of `IC(I)I`, the “activation” value is reported as -10.6%. `c1ccc2c(c1)[nH]c1ccccc12` was tested, and the Potency was “inactive”. In the case of `CC(=O)Oc1c(C)c(C)c2c(c1C)CC[C@@](C)(CCC[C@H](C)CCC[C@H](C)CCCC(C)C)O2`, the Potency is reported as “inactive”. For `O=C1OC2(c3ccccc31)c1cc(I)c(O)c(I)c1Oc1c2cc(I)c(O)c1I`, the “activation” value was 0.511% [at 35.3 µM]. In the case of `Nc1ccc(N)c(Cl)c1`, the Potency is reported as “inactive”. With `CCO[Si](CCCNC(N)=O)(OCC)OCC` the “activation” value was 8.92%. `C=CN1CCCC1=O` was tested, and the “activation” value was -10.4%. `C=C[C@H]1CN2CC[C@H]1C[C@H]2[C@H](O)c1ccnc2ccc(OC)cc12` was tested, and the Potency was “inactive”. `O=C(O)CCCCCCCCCCCC(=O)O` was tested, and the “activation” value was 3.25%. For `Cc1ccc(N)c([N+](=O)[O-])c1`, the “activation” value was -5.63%. For `C[C@]12C=CC(=O)C=C1CC[C@H]1[C@@H]3C[C@@H](O)[C@](O)(C(=O)CO)[C@@]3(C)C[C@H](O)[C@@]12F`, the Potency was “inactive”. `c1ccc2c(c1)ccc1cc3c(ccc4ccccc43)cc12` was tested, and the Potency was “inactive”. In the case of `C=C[C@H]1CN2CC[C@H]1C[C@@H]2[C@@H](O)c1ccnc2ccc(OC)cc12`, the Potency is reported as “inactive”. With `Nc1cc([N+](=O)[O-])ccc1C(=O)O` the Potency was “inactive”. For `FC(F)(F)C(Cl)Br` (configuration not stated), the Potency was “inactive”. For `CCCN1C=CN(C)C1`, the Potency was “inactive”. `CC1=CC(C)(C)Nc2ccccc21` was tested, and the Potency was “inactive”. For `C1COCCN1`, the Potency was “inactive”. `O=C(O)c1ccc(O)cc1` was tested, and the Potency was “inactive”. In the case of `CCCCCCCCCCC(CO)CCCCCCCC` (configuration not stated), the Potency is reported as “inactive”. In the case of `OC[C@@H](O)[C@@H](O[C@@H]1O[C@H](CO)[C@H](O)[C@H](O)[C@H]1O)[C@H](O)[C@@H](O)CO`, the Potency is reported as “inactive”. With `[O-]/[N+](=N\O)c1ccccc1` the “activation” value was -17.3%. With `Cc1ccc(C(C)(C)C)c(O)c1` the “activation” value was -18.5%. For `COCCOCCOCCO`, the “activation” value was 1.99%. For `CN(C)C`, the Potency was “inactive”. `CN(C)/N=N/c1nc[nH]c1C(N)=O` was tested, and the Potency was “inactive”. With `Cc1ccc(C(C)(C)C)cc1` the Potency was “inactive”. With `CC/C(=C(/CC)c1ccc(O)cc1)c1ccc(O)cc1` the “activation” value was -14.7% [at 35.3 µM]. In the case of `C[N+](C)(C)CCO`, the “activation” value is reported as 11.1%.

Reference: PubChem BioAssay (Tox21)
